# Measurements taken from PubChem BioAssay AID1347416 (National Center for Advancing Translational Sciences (NCATS), 2020).
# The campaign covered roughly 4,100 compounds. About 1,600 (39%) were called active. About 25% were inconclusive and are not listed. Some of the results follow. Unmarked numbers belong to inactive results. Calls follow the shape of the dose curve; as a rule, active = well fitted inhibition curve with a large enough effect; inconclusive = small, poorly fitted or top-dose-only effect; inactive = no such curve, though single readings can be large or run the other way.
# Experiment: qHTS Validation assay for Inhibitors of Plasmodium falciparum Dd2 growth in vitro; also: nearly all actives have a fitted effect of over 70% in size
# Details: P. falciparum Dd2 in RBCs, SYBR Green growth, 72 h; series mostly up to 28.7 µM; activity change, negative = inhibition: at the top concentration
# Summary of the method: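 P. falciparum Dd2-infected red blood cells (2.5% hematocrit, 0.3% parasitemia) grown 72 h at 37 °C under 5% O2 with compounds in a titration, 29 uM to 0.5 nM final. Growth read as SYBR Green-1 fluorescence after ~16 h lysis; artesunate 300 nM as positive control.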
# % is scaled to controls: 0 for no effect and ±100 for the full control effect; potency is read from the fitted curve at half-maximal effect.
Structure (SMILES),"activity change, negative = inhibition",Potency
CCc1ccc(CNC(=O)C2CCN(c3cc(C(F)(F)F)nc(C)n3)CC2)cc1,0.317%,
CC1CCN(C(=O)CSc2nc(-c3ccc(C(C)C)cc3)no2)CC1,,1.19 µM (active)
CCOc1cccc(/C=N/Nc2nc(N3CCCC3)nc(N3CCCC3)n2)c1O,-13.7%,
c1cncc(-c2nnc(-c3cccnc3)nn2)c1,189%,
COCCO[C@H]1C(=O)N(C2CCN(C(=O)COc3ccccc3)CC2)[C@H]1c1ccncc1,9.04%,
C=C(C)COc1ccc(-c2[nH]ncc2-c2ccc(OC)c(OC)c2)c(O)c1,,6.68 µM (active)
O=C1CCC2(CCN1)CCN(S(=O)(=O)c1cccnc1)CC2,0.806%,
CCc1nc(NCc2cn[nH]c2-c2ccc(Cl)cc2)c2cnn(C)c2n1,56.2%,
COc1ccccc1Oc1ncccc1CNCc1c(F)cccc1Cl,-18.1%,
O=C(NCc1ccccc1F)C1CCN(C(=O)c2ncn3c2COC(c2ccc(F)cc2)C3)CC1 (stereo not given),14.3%,
O=S(=O)(Cc1ccccc1F)N1CCCC(Cn2c(C3CC3)nc3cccnc32)C1 (stereo not given),-8.66%,
COCC(=O)N1CCC2(CC1)CCN(Cc1cccs1)c1ccccc1O2,-11.4%,
O=C1NC(=NC2CCCCC2)C2(CCCN([S+](=O)([O-])c3ccccc3)C2)N1c1cccnc1 (stereo not given),-14.7%,
CC(C)c1noc(-c2cccn3c(CNC(=O)COc4ccc(F)cc4)nnc23)n1,-0.867%,
CC1=C[C@@H](CN2CCC[C@H]2CO)[C@H](C(C)C)C[C@H]1Cc1nnc(-c2ccc(N(C)C)cc2)o1,,13.3 µM (active)
Cc1ccc2oc(=O)c3cnn(CC(=O)Nc4cccc(C(F)(F)F)c4)c3c2c1,,2.66 µM (active)
CN(C)C[C@@H]1CN(c2ccncn2)C[C@H]1NC(=O)c1cnco1,16.3%,
O=C(NCC1CC1)c1cccc(OC2CN(Cc3cc(F)c(F)c(F)c3)C2)c1,-6.52%,
Cc1cc(Nc2nc3ccccc3nc2Cl)n(-c2ccccc2C)n1,,0.842 µM (active)
O=C(CC1C(=O)NCCN1Cc1cccc(Oc2ccccc2)c1)NCc1ccco1 (stereo not given),45.2%,

Structure (SMILES),"activity change, negative = inhibition",Potency
Cc1nc(-c2c3n(c(=O)n(Cc4ccc(OC(F)(F)F)cc4)c2=O)CCCC3)no1,-13.9%,
O=C(Cc1ccc(O)cc1)N1CC(CNc2ccccc2)C2(C1)CN(c1ccccc1)C2 (stereo not given),,0.243 µM (active)
COCCn1c(C)cnc1CC1CCN(C(=O)Nc2ccccc2F)C1 (stereo not given),13.6%,
CC(=O)Nc1cccc(-c2cc(C(=O)NCc3c(C)cc(C)[nH]c3=O)c3c(c2)N(C(C)C)CCO3)c1,,9.44 µM (active)
CC(NC(=O)Cc1cccc(F)c1)C(=O)N1CCN(c2ccccn2)CC1 (stereo not given),-6.29%,
CCCN(CCC)CCCNC(=S)Nc1ccc2nc(N3CCCC3)cc(C)c2c1,-17.7%,
CN(C)CCCn1cnc2c(c1=N)C(c1ccccc1)c1ccc3ccccc3c1O2 (stereo not given),,3.76 µM (active)
O=C1c2cc(N3CCOCC3)nc(-c3ccccc3)c2CN1Cc1ccccc1,,21.7 µM (active)
N#C/C(=C\c1ccc(Sc2ccc(Cl)cc2)o1)c1nc2ccccc2[nH]1,,2.99 µM (active)
Cc1nn2c(c1-c1ccccc1-c1ccccc1)N(CC1CC1)CCC2,,0.968 µM (active)
CC(C)(C)CC(C)(C)c1ccc(O)c(Cc2ccc(Cl)cc2Cl)c1,,1.68 µM (active)
CC(C)Oc1ccc2c(NC(=O)c3ccn(C)n3)nn(CC(F)(F)F)c2c1,22.3%,
CCc1ccc(CN(Cc2ccco2)C(=O)c2cc(-c3ccc(Cl)cc3)on2)cc1,72.8%,
O[C@H]1CC[C@@H](Cc2cc(COc3ccccc3)on2)O[C@@H]1CNCc1cccc(Cl)c1,,2.11 µM (active)
CCCCN(CC)CCNC(=O)c1cc2c(-c3ccc(Cl)cc3)nn(C)c2s1,,0.668 µM (active)
CC(=O)N1CCCc2cc(S(=O)(=O)N3CCCC(C(=O)Nc4ccc(C)c(C)c4)C3)ccc21 (stereo not given),-16.8%,
O=C(Nc1ccc(N2CCCCC2)c(Cl)c1)c1ncn[nH]1,,4.73 µM (active)
O=C1CCN(C2CCCC2)CCCC(c2nc(-c3cccnc3)no2)CCN1 (stereo not given),-12.4%,
COCCNc1cc(N2CCN(C3CCCCC3)CC2)c2noc3c2c1C(=O)c1ccccc1-3,,15 µM (active)
Cc1ccsc1C(=O)N1CCC(n2cc(-c3nc(C(C)C)no3)nn2)CC1,26.4%,

Structure (SMILES),"activity change, negative = inhibition",Potency
Oc1ccccc1CN1CC(CNc2cccnc2)C2(C1)CN(c1ccccc1)C2 (stereo not given),,10.9 µM (active)
COc1cc(C#Cc2c(-c3cncn3C)n(C)c3ccc(-c4ccc5[nH]ccc5c4)cc23)cc(OC)c1,,2.37 µM (active)
Cc1ccc(Nc2nc3nonc3nc2Nc2cccc(C(F)(F)F)c2)cc1Cl,,2.11 µM (active)
CCc1nc2ccc(C(=O)NCc3ccccc3C)cc2nc1CC,6.91%,
CCOc1ccc(NC(=O)c2oc3ccccc3c2NC(=O)c2cc(C)cc(C)c2)cc1,-26.5%,
CCOc1ccc(NC(=O)c2cc3ccccc3cc2O)cc1,,5.31 µM (active)
N=c1c2c(n(Cc3ccc(F)cc3)c3c1CCC3)CCCC2,,2.99 µM (active)
CN1CCOc2c(C(=O)NCc3cccnc3)cc(-c3cccc4[nH]ccc34)cc21,,8.63 µM (active)
COc1cc(NC(=O)Cn2ncc3c(=O)oc4ccccc4c32)cc(OC)c1OC,,2.66 µM (active)
O=C(O)c1ccc(N/N=C/c2cn(-c3ccccc3)nc2-c2cccs2)cc1,,2.66 µM (active)
CCCCCNC(=O)C1CCC(Cn2c(=O)c3sccc3n(CC(=O)N3CCCC3)c2=O)CC1 (stereo not given),7.01%,
O=S(=O)(c1ccccc1)N1CCCC(Cc2noc(-c3ccncc3)n2)C1 (stereo not given),39.4%,
CCN1CCN(Cc2ccc(NC(=O)c3cc(NC(=O)c4nccnc4N)cc(OC)c3)cc2C(F)(F)F)CC1,,4.73 µM (active)
O=C(Cc1ccccc1)N1CCCC2(CC(c3cccc(C(F)(F)F)c3)=NO2)C1 (stereo not given),-13.8%,
O=C1NC(=S)S/C1=C\C=C\c1ccc([N+](=O)[O-])o1,,5.31 µM (active)
CCCc1cc(=O)oc2cc(C)cc(OC(C)C(=O)NCC(O)c3ccccc3)c12 (stereo not given),,0.842 µM (active)
COc1ccc2[nH]c3c(c2c1)CCNC31CCN(C(=O)C(C)(C)C)CC1,4.8%,
CN1N=C(C(=O)N2CCc3c([nH]c4ccccc34)C2c2ccccc2Cl)CCC1=O (stereo not given),,5.31 µM (active)
Cc1ccc(S(=O)(=O)c2nnn3c2nc(N2CCN(c4ccccn4)CC2)c2ccccc23)cc1,,7.5 µM (active)
CC(C)Cc1cc(CNc2nccc(-c3cc(C(=O)O)ccn3)n2)no1,51.6%,
